Bioassay records as filed in PubChem.
The sample as a whole holds a higher share of hits than the screen did.
LmPK inhibitor: qHTS Assay for Inhibitors of Leishmania Mexicana Pyruvate Kinase (LmPK) | purified LmPK, Kinase-Glo ATP luminescence, 1 h | Potency, µM (titrated, usually from 57.5 µM), for inactives: top-dose activity change, negative = inhibition, actives largely listed as inhibitors | hit rate 0.37% among 290,000 | AID 1721, 2009; note: potency is the fitted concentration of half-maximal effect; % is set by controls: 0 for no effect and ±100 for the full control effect
Target sequence (Q27686 whole entry, looked up): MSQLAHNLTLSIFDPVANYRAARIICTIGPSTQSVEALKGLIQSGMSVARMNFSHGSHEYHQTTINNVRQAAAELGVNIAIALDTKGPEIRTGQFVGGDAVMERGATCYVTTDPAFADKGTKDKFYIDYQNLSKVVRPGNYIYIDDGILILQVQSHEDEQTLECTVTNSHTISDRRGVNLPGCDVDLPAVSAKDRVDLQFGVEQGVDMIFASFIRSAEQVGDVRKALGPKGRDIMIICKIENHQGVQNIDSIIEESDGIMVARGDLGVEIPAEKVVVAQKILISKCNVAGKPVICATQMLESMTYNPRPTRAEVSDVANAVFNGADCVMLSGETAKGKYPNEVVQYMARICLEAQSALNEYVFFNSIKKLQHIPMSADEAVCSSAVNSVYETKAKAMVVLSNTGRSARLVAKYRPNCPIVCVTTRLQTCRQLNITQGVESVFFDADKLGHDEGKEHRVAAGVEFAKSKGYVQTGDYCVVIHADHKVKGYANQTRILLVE
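Purified LmPK (0.1 nM) converted ADP (0.1 mM) to ATP with PEP (0.5 mM) in imidazole buffer pH 7.2 with KCl and MgCl2, 1 h at room temperature. ATP was read by Kinase-Glo luminescence; data normalized to uninhibited and no-enzyme controls.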
Shiga toxin inh: A qHTS for Small Molecule Inhibitors of Shiga Toxin; inhibition, % at 38.7 µM; AID 2315, 2010; hit rate 9.2% among 290,000; Vero cells, Shiga toxin protein synthesis inhibition reporter; in the data active = inhibition mostly above about 28%, no sharp cut-off; inactive = mostly below about 43%; note: 0% is about no effect
Sm TGR inh: qHTS Assay for the Inhibitors of Schistosoma Mansoni Peroxiredoxins; Schistosoma mansoni thioredoxin glutathione reductase (TGR), Q962Y6; purified TGR, DTNB reduction, TNB absorbance 405 nm; Potency, µM (highest dose often 114 µM), without a hit: at the top dose activity change, negative = inhibition, most hits filed as inhibitors; hit rate 3% among 360,000; AID 485364, 2010; note: potency is the fitted concentration of half-maximal effect; % is set by controls: 0 for no effect and ±100 for the full control effect; nearly all actives have a fitted effect of over 60% in size
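First, TGR (20 nM dispensed) and NADPH were mixed with compound. Second, a 15 min room-temperature incubation followed. Third, further NADPH and then DTNB were added to start the reaction. Finally, TNB absorbance was monitored kinetically.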
CHX counter: Cycloheximide Counterscreen for Small Molecule Inhibitors of Shiga Toxin | max response, % | cell reporter, cycloheximide protein synthesis inhibition counterscreen | AID 2314, 2010 | hit rate 12% among 300,000; in the data active = max response mostly above about 13%, no sharp cut-off; inactive = mostly below about 14%; note: read at 38.3 µM for the half of the compounds with a filed dose; 0% is about no effect
FBPA Giardia inh: qHTS Assay for Inhibitors of Fructose-1,6-bisphosphate Aldolase from Giardia Lamblia. A8B2U2. purified Giardia FBPA. Potency, µM (top dose mostly 59.6 µM), for the others: at the top dose activity, negative = inhibition, most hits filed as inhibitors. hit rate 0.71% among 290,000; note: potency is the fitted concentration of half-maximal effect; % is set by controls: 0 for no effect and ±100 for the full control effect; nearly all actives have a fitted effect of over 55% in size
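Giardia FBPA (40 nM reagent) was preincubated 10 min at RT with compound (up to 57.5 uM final), then substrate plus GAPDH/TPI/NAD/arsenate coupling system with diaphorase/resazurin was added; resorufin fluorescence (525/598 nm) was read after 20 min.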
Tb PYK inh: qHTS of Trypanosoma Brucei Inhibitors; pyruvate kinase (Trypanosoma brucei), Q57TT1; TbPYK enzyme, Kinase-Glo Plus ATP luminescence, 45 min; Potency, µM (highest dose often 76.8 µM), without a hit: top-dose activity, negative = inhibition, usual class: inhibitors; hit rate 0.12% among 410,000; AID 624173, 2012; note: potency is the fitted concentration of half-maximal effect; % is set by controls: 0 for no effect and ±100 for the full control effect; nearly all actives have a fitted effect of over 50% in size
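Glycolytic pyruvate kinase of T. brucei was incubated with substrate, test compound and 130 uM ADP for 45 minutes at room temperature. Luminescent Kinase-Glo Plus signal was measured after 10 minutes.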
An asterisk follows results filed as active; u = inconclusive; x = no result given; + = active, no number; ! = repeats disagree; [ ] = another dose, or the depositor's remark. Unless noted, calls come from the whole dose curve; as a rule, active = well fitted curve in the direction sought with a large enough effect; inconclusive = small, poorly fitted or top-dose-only effect, or another doubt; inactive = no such curve, though single readings can be large; an effect the other way counts as inactive or inconclusive.

SMILES | LmPK inhibitor | Shiga toxin inh | Sm TGR inh | CHX counter | FBPA Giardia inh | Tb PYK inh
Clc1ccc(-c2nnc(-c3cccc4ccccc34)o2)cc1 | x | x | x | x | x | -3%
c1cc(CNCCc2ccc3c(c2)OCO3)ccn1 | -1% | x | 45µM* | -3 | u | 1%
COc1ccc(CCNC(=O)C(=O)NCC(c2ccco2)S(=O)(=O)c2cccs2)cc1 (configuration not stated) | x | x | 32µM* | x | x | -1%
Cc1ccc(NC(=O)Cn2c(=O)n(Cc3ccccc3)c(=O)c3c(C)c(C(=O)N(C)C)sc32)c(C)c1 | x | x | 0% | x | x | 1%
Cc1cccnc1NC(=S)Nc1ncccc1C | u | 68* | -13% | 31* | u | -12%
CCC(CC)CC1CN2CCc3cc(OC)c(OC)cc3C2CC1(O)CC (configuration not stated) | x | x | x | x | x | -2%
Cc1nc(-c2ccc(S(=O)(=O)N3CCN(C4c5ccccc5-c5ccccc54)CC3)s2)cs1 | 6% | 94* | -1% | 30* | -16% | -12%
CCC(=O)CCC(=O)c1ccc2ccccc2c1 | -2% | 125* | -16% | 55* | 0% | -2%
Cc1cccn2cc(-c3ccc4c(c3)NC(=O)CO4)nc12 | -4% | 61* | -5% | 31* | -17% | -13%
COc1cc2c(cc1OC)[C@@H](Cc1ccc(OCCC#N)cc1)N(C)CC2 | -1% | -3 | 50µM* | -3 | -8% | -9%
Cc1ccc(S(=O)(=O)N2CCN(Cc3nc4ccc(C)cc4o3)CC2)c(C)c1 | x | x | 4% | x | x | 3%
Cc1ccc2onc(CNC(=O)Nc3ccccc3C#N)c2c1 | x | x | 4% | x | x | -2%
CN1CCC2(CC1)CCN(C(=O)c1cc(C(F)(F)F)cc(C(F)(F)F)c1)CC2 | x | x | x | x | 3% | 6%
COc1cc(CNc2ccc3[nH]c(=O)[nH]c3c2)ccc1OCc1ccccc1Cl | -2% | 30 | u | 14 | -1% | -6%
CCn1c(=O)c2cc(C(=O)N3CCOCC3)sc2c2ccccc21 | 11% | -14 | -17% | -6 | 0% | 2%
CC(Cc1ccco1)NC(=O)c1ccc(C(F)(F)F)cc1 (configuration not stated) | -3% | + | -16% | 43* | 1% | 0%
COc1cccc(NC(=S)Nc2cc(C)cc(C)n2)c1 | 0% | 56* | -23% | 49* | 1% | 5%
Cc1nc2scc(-c3ccccc3)c2c(=O)n1N | 9% | -5 | 0%[11.4 µM] | -1 | -2% | 0%
CC1SCC(=O)N(CC(=O)Nc2ccc3c(c2)OCO3)C1=O (configuration not stated) | -6% | 25 | 0% | -2 | 4% | 5%
CN(C)c1ccc(NC(=O)Oc2ccccc2)cc1 | u | 60* | -33% | 29* | u | u
CC(C)NC(=O)N1CC[C@@]2(CCCN(C(=O)Oc3ccccc3)C2)C1 | x | x | x | x | 7% | 4%
CC(C)(C)n1ncc2c(=O)n(Cc3c(F)cccc3Cl)cnc21 | 0% | 52 | 3% | 16* | 6% | 7%
O=C(CSc1ncccc1-c1nc2ccccc2[nH]1)NC1CC1 | -6% | 15 | 5% | 10 | -2% | 0%
Cn1c(Nc2ccc(Cl)cc2F)nc2cc(-c3ccccc3)sc2c1=O | x | x | x | x | x | -5%
COc1cc2c(cc1OC)CN(c1ccc(F)cc1[N+](=O)[O-])CC2 | -5% | 72* | u | 30* | -6% | -1%
SMILES | LmPK inhibitor | Shiga toxin inh | Sm TGR inh | CHX counter | FBPA Giardia inh | Tb PYK inh
O=C(CCl)NCc1c(Cl)cccc1-n1cccc1 | 1% | 10 | 32µM* | -2 | 6% | 11%
COc1ccc(C2c3cccn3CCN2S(=O)(=O)c2ccc([N+](=O)[O-])cc2)cc1 (configuration not stated) | x | x | u | x | x | 0%
Clc1ccc(OCCn2c(-c3ccco3)nc3ccccc32)cc1 | 4% | -17 | u | 7 | -7% | x
O=S(=O)(c1ccccc1)c1nc(-c2cccs2)oc1SCc1ccccc1Cl | x | x | -18% | x | x | -3%
O=C(/C=C/c1ccc([N+](=O)[O-])cc1)c1cccs1 | -2% | -8 | -6% | 3 | 0% | -1%
COc1ccccc1CN1CCN(C(=O)COc2cccc(C)c2)CC1 | -6% | -13 | -22% | -4 | u | 9%
CC1CCN(CC(=O)Nc2ccc(C(=O)N3CCCCC3)cc2)CC1 | 2% | -13 | 2% | -1 | u | -5%
CNC(=O)/C(C#N)=C/c1cccc(Oc2ccccc2)c1 | 2% | 64* | -5% | 42* | -7% | 1%
CC(=O)N1c2ccccc2Oc2cc3ccccc3cc21 | 1% | 53 | 1% | 26* | 7% | 2%
CCOC(=O)c1cc2c(=O)n3ccccc3nc2n(CCOC)c1=NC(=O)c1c(-c2ccccc2Cl)noc1C | x | x | 1% | x | x | 3%
COc1ccc(C(c2nnnn2CCc2ccccc2)N2CCN(C)CC2)cc1OC (configuration not stated) | 8% | -16 | 89µM* | -3 | 6% | -15%
O=C(NCc1ccco1)c1ccc(-c2ccc3nccn3c2)cc1 | x | x | x | x | x | -5%
O=C(c1cc(-c2ccc(Br)cc2)on1)N1CCc2ccccc2C1 | -1% | 0 | -1% | 1 | 4% | 3%
O=C(CN1C(=O)NC2(CCCCCC2)C1=O)c1ccc2c(c1)OCCO2 | 7% | 118* | 0% | 36* | 0% | -7%
CSc1nc(-c2ccc(Cl)cc2)nn1S(=O)(=O)c1ccc(Cl)cc1 | 1% | 14 | -6% | 7 | -8% | 6%
